Assay results published in paper PMC12431657, “Discovery and mechanistic insights of dibenzoylmethane as a broad spectrum inhibitor of coronavirus” (PLOS Pathogens, 2025).

Each molecule was assayed on HCoV-OC43. Details: 24 h, 10 µM; inhibitor.
Set-up: species or system RD
CC1=C[C@]23C(=O)[C@@H](C=C(COC(=O)c4ccccc4)[C@@H](O)[C@]2(O)[C@H]1OC(=O)c1ccccc1)[C@H]1[C@@H](C[C@H]3C)C1(C)C [Ingenol 3,20-dibenzoate, ingenol 3,20-dibenzoate] was tested, and the “OC43 Inhibition rate” value was 82.9. C=C1C(=O)O[C@@H]2[C@H]3O[C@]3(C)CC/C=C(\C)CC[C@@H]12 [Parthenolide] was tested, and the “OC43 Inhibition rate” value was 36.9. With Cc1c([C@H](C)[C@@H]2NC[C@@H](C)C[C@H]2O)ccc2c1C[C@H]1[C@H]2CC=C2C[C@@H](O)CC[C@@]21C [Veratramine, veratramine] the “OC43 Inhibition rate” value was 77.2.
